Bioassay records (PubChem)
A selection: hits, their analogues and other compounds. The true share with any hit is near 17%.
ATXN2 expr inh = Primary qHTS for Inhibitors of ATXN expression. 360,000 compounds, 0.72% hits. HEK-293 ATXN2-luciferase reporter, luminescence, 24 h. Potency, µM (doses to about 57 µM), inactives show at the highest dose activity change, negative = inhibition, actives largely listed as inhibitors; further: on the % scale 0 is the no-effect control and ±100 the full control effect; nearly all actives have a fitted effect of over 55% in size
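ATXN2-luciferase reporter cells (luciferase flanked by upstream and downstream ATXN2 gene portions) were treated 24 h at 37 °C with compounds at up to 57 uM. SteadyGlo luminescence gave expression; GF-AFC fluorescence gave viability.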
TDP1 cell noCPT = qHTS for Inhibitors of human tyrosyl-DNA phosphodiesterase 1 (TDP1): qHTS in cells in absence of CPT; DT40 Tdp1-/- hTDP1 cells, no CPT, ATP luminescence, 48 h; Potency, µM (series often up to 46.2 µM), inactives show at the highest dose activity change, negative = growth inhibition, hits mostly inhibitors; 420,000 compounds, 15% hits; AID 686978, 2013; further: on the % scale 0 is the no-effect control and ±100 the full control effect; nearly all actives have a fitted effect of over 55% in size
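Growth kinetics read by CellTiter-Glo luminescence after ≥48 hr at 37 °C. Cells: DT40 Tdp1-/- stably carrying human TDP1, 400 per well, compound exposure in the absence of CPT (DMSO vehicle).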
HepG2 tox = qHTS for Inhibitors of TGF-b: Cytotox Counterscreen; AID 588856, 2011; 410,000 compounds, 0.76% hits; HepG2 CAGA-GFP viability, ATP luminescence, 18 h; Potency, µM (series often up to 46.1 µM), for inactives: at the highest dose activity change, negative = cytotoxicity, hits mostly cytotoxic
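HepG2 CAGA-GFP cells (1000/well, DMEM with 1% FBS) received compound, then TGF-beta at 500 pg/mL final, and were incubated 18 hours at 37 degrees C. Viability was read by CellTiter-Glo luminescence. Media-only wells were set as complete cell-killing and DMSO as no toxicity.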
ATXN viability = Viability Counterscreen for Primary qHTS for Inhibitors of ATXN expression | S2 cells (HEK-293 line with an ATXN2-luciferase reporter) viability, CellTiter-Fluor protease fluorescence, 24 h | Potency, µM (top dose mostly 56.7 µM), usual class: cytotoxic | 400,000 compounds, 0.49% hits | AID 651635, 2014; further: nearly all actives have a fitted effect of over 40% in size
TGFb SMAD3 inh = qHTS for Inhibitors of TGF-b. HepG2 CAGA-GFP TGF-b/SMAD3 reporter, GFP fluorescence, 18 h; TGF-beta stimulated, 500 pg/mL final. 410,000 compounds, 1.2% hits. Potency, µM (titrated, usually from 46.1 µM), inactives show top-dose activity, negative = inhibition, actives largely listed as inhibitors; further: on the % scale 0 is the no-effect control and ±100 the full control effect; nearly all actives have a fitted effect of over 65% in size
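Cell-based qHTS in HEPG2 carrying a CAGA-GFP Smad reporter; compounds added before 500 pg/mL final TGF-beta, 18 h incubation at 37 degrees C, GFP fluorescence quantified per cell by imaging cytometry.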
TDP1 cell CPT = qHTS for Inhibitors of human tyrosyl-DNA phosphodiesterase 1 (TDP1): qHTS in cells in presence of CPT. chicken DT40 Tdp1-/-;hTDP1 cells + 20 nM CPT, ATP luminescence, 48 h. Potency, µM (titrated, usually from 46.2 µM), for inactives: at the highest dose activity change, negative = growth inhibition, actives largely listed as inhibitors. 420,000 compounds, 12% hits. AID 686979, 2013; further: on the % scale 0 is the no-effect control and ±100 the full control effect; nearly all actives have a fitted effect of over 55% in size
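Chicken DT40 Tdp1-/- cells complemented with human TDP1, 400 cells/well, exposed to compounds plus 20 nM camptothecin for at least 48 h at 37 C; viability read as ATP content by CellTiter-Glo luminescence.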
An asterisk follows results filed as active; i = inactive; u = inconclusive; x = no result given. The call rests on the fitted dose curve; in most records, active means well fitted curve in the direction sought with a large enough effect; inconclusive means small, poorly fitted or top-dose-only effect, or another doubt; inactive means no such curve, though single readings can be large; an effect the other way counts as inactive or inconclusive. Potency means the concentration at half of the fitted maximal effect.

SMILES | ATXN2 expr inh | TDP1 cell noCPT | HepG2 tox | ATXN viability | TGFb SMAD3 inh | TDP1 cell CPT
CC(C)CNC(=O)N1[C@H](c2cccs2)[C@@H](C)C(=O)[C@@H](C)[C@@H]1c1cccs1 | -7% | u | -10% | i | u | 18µM*
O=C(c1cc2ccccc2o1)N1CCOCC1 | 4% | 8% | -1% | i | 13% | 1%
O=C(Nc1cnn(Cc2c(Cl)cccc2Cl)c1)c1ccc([N+](=O)[O-])cc1 | -10% | 16µM* | -27% | u | -13% | u
Cc1oc2c(C)c3oc(=O)c(CCC(=O)N4CCCCC4)c(C)c3cc2c1C | x | 10µM* | -17% | x | -7% | 15µM*
COc1ccc(CSc2nc3ccccc3c(=O)[nH]2)cc1F | x | u | -4% | i | 7% | u
C=CCN1c2ccccc2C(=O)CS1(=O)=O | 6% | u | -16% | i | -1% | 2%
Cn1cc(/C=C2\SC(=O)N(c3ccccc3)C2=O)c2ccccc21 | 20% | -28% | -23% | x | -4% | 1%
CCn1c(C)c(C2=CCN(S(=O)(=O)c3ccc(C)cc3)CC2)c2ccccc21 | -16% | 18µM* | -9% | i | 0% | u
CC(=O)Nc1cc(-c2ccc(C(=O)N3CCOCC3)cc2)cn2c(-c3ccc(S(C)(=O)=O)cc3)cnc12 | 6% | 13µM* | -28% | i | 1% | 16µM*
Cc1csc(NC(=O)CSc2nnc(NC(=O)NC(C)(C)C)s2)n1 | 43% | u | -2% | u | u | u
CC(C)(C)N1CC(C(=O)Nc2ccc(S(N)(=O)=O)cc2)CC1=O (stereo unspecified) | x | 5% | 1% | i | 3% | 0%
C[C@@H]1CCCCO[C@H](CN(C)C(=O)C2CCCCC2)[C@@H](C)CN([C@H](C)CO)C(=O)c2cc(N(C)C)ccc2O1 | 8% | u | 0% | i | -1% | u
CC(=O)Nc1c(C(N)=O)oc2ccc(Cl)cc12 | -6% | -3% | 38% | i | 0% | -1%
CN(Cc1c(F)cccc1Cl)C(=O)c1cccc(S(=O)(=O)N2CCN(Cc3ccccc3)CC2)c1 | -10% | u | -16% | i | u | 21µM*
CC(C)c1ccc(C2CC(=O)Nc3cc4c(cc32)OCCO4)cc1 (stereo unspecified) | u | 29µM* | -77% | u | u | u
COc1cc2oc(-c3ccc(O)cc3)cc(=O)c2c(OC)c1O | x | u | 5% | i | 33% | u
CCOC(=O)c1c(C)[nH]c(C(=O)COC(=O)CNS(=O)(=O)c2ccc(C)cc2)c1C | -24% | -12% | 2% | i | 12% | -16%
CCc1ccc(CN(C)C(=O)c2cc(COc3c(F)cccc3F)on2)cc1 | 7% | 16µM* | 6% | i | -6% | 23µM*
Cc1ccc(NCc2nnc(SCC(=O)N3CCCc4ccccc43)o2)c(C)c1 | -15% | 18µM* | -26% | i | -5% | 5.8µM*
O=C(COc1ccc2c(-c3ccccc3)cc(=O)oc2c1)Nc1ccc(CN2CCOCC2)cc1 | -17% | u | -1% | i | 3% | 21µM*
CC(=O)c1ccc(Nc2nc(C(N)CC(C)C)cs2)cc1 (stereo unspecified) | -8% | 16µM* | -22% | u | -1% | u
COc1ccc(CN(C(=O)CSc2nnc(-c3ccccc3C)o2)c2ccc(F)cc2)cc1 | u | 23µM* | -92% | u | u | u
COc1cccc(C2CC(c3ccc(Cl)cc3Cl)Nc3nc(N)nn32)c1 (stereo unspecified) | -12% | 23µM* | -63% | i | -10% | u
